{"source": "PubChem BioAssay", "key": {"[1]": {"experiment": "drug combination growth inhibition, ovarian cancer – cell-based, oncology-focused library, rucaparib conditional, profiling panel (AID 1508598)", "settings": "patient-derived ovarian cancer cells, CellTiter-Glo viability, 144 h, stronger effect = lower value"}, "[2]": {"experiment": "EMT-state selective cytotoxicity in co-culture – imaging, PC-3E GFP, TEM4-18 mCherry, primary screen (AID 1345086;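 active = compounds killing one labelled cell type while sparing the other, by normalised counts and ratio limits, not self-fluorescent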;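 for all read-outs here: cells exposed to compound for 72 h before imaging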;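 for red/green cell ratio (normalised): normalised mesenchymal count divided by normalised epithelial count so high means epithelial killing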)", "settings": "PC-3E GFP / TEM4-18 mCherry co-culture, imaging cell counts, at 1 µM; for red/green cell ratio (normalised): actives lie on both sides, counts scaled to control wells, 1 = unselective"}, "[3]": {"tested_on": "Aerobactin synthetase IucA (Klebsiella pneumoniae)", "experiment": "inhibition of K. pneumoniae IucA enzyme – biochemical, Tocris library, absorbance (AID 1345561; call rule not given here;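 note: 100% = enzyme without compound and 0% = no enzyme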)", "settings": "purified IucA enzyme assay, absorbance (OD) read-out; stronger effect = lower value; concentration not given here"}, "[4]": {"experiment": "viability loss in pontine glioma line – cell-based, SU-DIPG-XVII, MIPE5.0, CellTiter-Glo, qHTS, dose response (AID 1347060; cut-off not given, nearly all actives have AC50 up to about 26 µM;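 for AC50: cells exposed to compound for 48 hours before viability readout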)", "settings": "CellTiter-Glo ATP luminescence"}, "[5]": {"experiment": "viability loss in pontine glioma line – cell-based, SU-DIPG-XIII, MIPE5.0, CellTiter-Glo, qHTS, dose response (AID 1347064; cut-off not given, nearly all actives have AC50 up to about 23 µM)", "settings": "CellTiter-Glo ATP luminescence"}, "[6]": {"experiment": "JHH-DIPG-1 glioma cell viability, MIPE5.0 library, CellTiter-Glo luminescence, qHTS (AID 1347067; cut-off not given, nearly all actives have AC50 up to about 26 µM;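 note: cells exposed to compound for 48 hours before readout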)", "settings": "JHH-DIPG-1 glioma viability, CellTiter-Glo ATP luminescence"}, "[7]": {"experiment": "growth inhibition of DIPG cells – cell-based, MIPE5.0 library, qHTS (AID 1347068; cut-off not given, nearly all actives have IC50 up to about 30 µM)", "settings": "SU-DIPG-XXV viability"}, "[8]": {"experiment": "viability loss with induced miR-34 in A549 – imaging, A549 dox-inducible miR-34, nuclei and caspase counts, primary screen (AID 1347080;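 active = compounds whose cell count with miR-34 switched on is under 0.7 times the count with it off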)", "settings": "A549 miR-34 inducible, Hoechst nuclei count, 48 h"}, "[9]": {"experiment": "blockers of cellular phospholipid synthesis – cell-based, LOPAC library, screen 4, primary screen (AID 1347384; call rule not given here)", "settings": "animal cells, phospholipid biosynthesis inhibition screen; at 10 µM"}, "[10]": {"experiment": "MELAS cybrid and Rieske KO viability enhancers – cell-based, MELAS cybrids, Rieske KO mouse fibroblasts, CellTiter-Glo, primary screen (AID 1508586;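 active = mean z-score across replicates of 1.96 or higher in either the MELAS or the Rieske mutant cell line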;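 note: z relative to plate mean and SD of compound and empty wells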)", "settings": "low glucose"}, "[11]": {"experiment": "modulation of C. elegans fzo-1 (AID 1259413; call rule not given here;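 note: fzo-1 mutant C. elegans worms in liquid wells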)", "settings": "C. elegans fzo-1 modulator screen, mean read-out; stronger effect = higher value"}, "[12]": {"experiment": "viability loss in pontine glioma line – cell-based, SU-DIPG-XIII, MIPE4.0, CellTiter-Glo, qHTS, dose response (AID 1347061; cut-off not given, nearly all actives have AC50 up to about 37 µM;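 note: cells exposed to compound for 48 hours before readout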)", "settings": "CellTiter-Glo ATP luminescence"}, "[13]": {"experiment": "viability loss in pontine glioma line – cell-based, JHH-DIPG-1, MIPE4.0, CellTiter-Glo, qHTS, dose response (AID 1347062; cut-off not given, nearly all actives have AC50 up to about 27 µM)", "settings": "JHH-DIPG-1 viability, CellTiter-Glo ATP luminescence"}, "[14]": {"experiment": "viability loss in pontine glioma line – cell-based, SU-DIPG-IV, MIPE4.0, CellTiter-Glo, qHTS, dose response (AID 1347063; cut-off not given, nearly all actives have AC50 up to about 30 µM;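 note: compound exposure lasted 48 hours before the viability readout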)", "settings": "CellTiter-Glo ATP luminescence"}, "[15]": {"experiment": "viability loss in pontine glioma line – cell-based, SU-DIPG-XXV, MIPE5.0, CellTiter-Glo, qHTS, dose response (AID 1347065; cut-off not given, nearly all actives have AC50 up to about 26 µM;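 note: cells exposed to compound for 48 hours before ATP readout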)", "settings": "CellTiter-Glo ATP luminescence"}, "[16]": {"settings": "measured here: epithelial PC-3E GFP cell survival"}, "[17]": {"settings": "measured here: mesenchymal TEM4-18 mCherry cell survival"}, "[18]": {"settings": "measured here: total cells without miR-34 induction"}, "[19]": {"settings": "MELAS cybrid survival, CellTiter-Glo 48 h, stronger effect = higher value"}, "[20]": {"settings": "Rieske KO mouse fibroblast survival, CellTiter-Glo 72 h"}, "[21]": {"settings": "stronger effect = lower value, cell number ratio, induced over uninduced"}, "[22]": {"settings": "measured here: relative caspase fold change +Dox/-Dox"}, "[23]": {"settings": "measured here: total cells with miR-34 induction, stronger effect = lower value"}}, "note": "“And” between values parts separate entries of the source, which are not always exact repeats. Equal entries are not always repeated. Inconclusive results are not listed. The source made the active and inactive calls.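 Rule for the calls, unless noted: active = normalized viability below 100% at a tested concentration; inactive = the rest.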", "data": [{"smiles": "Cc1cc2c(C(C)C)c(O)c(O)c(C=O)c2c(O)c1-c1c(C)cc2c(C(C)C)c(O)c(O)c(C=O)c2c1O", "values": [{"measurement": "viability", "setting": "[1]; at 0.0195 µM, OCI-C5x cells, without rucaparib", "result": "134% (inactive)"}, {"measurement": "viability", "setting": "[1]; at 0.0195 µM, OCI-P5x cells, with rucaparib 20 µM, 100% = cells with rucaparib alone", "result": "101% (inactive)"}, {"measurement": "viability", "setting": "[1]; at 0.0195 µM, OCI-P5x cells, without rucaparib", "result": "112% (inactive)"}, {"measurement": "viability", "setting": "[1]; at 0.0781 µM, OCI-C5x cells, with rucaparib 10 µM, 100% = cells with rucaparib alone", "result": "110% (inactive)"}, {"measurement": "viability", "setting": "[1]; at 0.0781 µM, OCI-C5x cells, without rucaparib", "result": "123% (inactive)"}, {"measurement": "viability", "setting": "[1]; at 0.0781 µM, OCI-P5x cells, with rucaparib 20 µM, 100% = cells with rucaparib alone", "result": "108% (inactive)"}, {"measurement": "viability", "setting": "[1]; at 0.0781 µM, OCI-P5x cells, without rucaparib", "result": "116% (inactive)"}, {"measurement": "viability", "setting": "[1]; at 0.313 µM, OCI-C5x cells, with rucaparib 10 µM, 100% = cells with rucaparib alone", "result": "128% (inactive)"}, {"measurement": "viability", "setting": "[1]; at 0.313 µM, OCI-C5x cells, without rucaparib", "result": "144% (inactive)"}, {"measurement": "viability", "setting": "[1]; at 0.313 µM, OCI-P5x cells, with rucaparib 20 µM, 100% = cells with rucaparib alone", "result": "107% (inactive)"}, {"measurement": "viability", "setting": "[1]; at 0.313 µM, OCI-P5x cells, without rucaparib", "result": "113% (inactive)"}, {"measurement": "viability", "setting": "[1]; at 1.25 µM, OCI-C5x cells, with rucaparib 10 µM, 100% = cells with rucaparib alone", "result": "110% (inactive)"}, {"measurement": "viability", "setting": "[1]; at 1.25 µM, OCI-C5x cells, without rucaparib", "result": "148% (inactive)"}, {"measurement": "viability", "setting": "[1]; at 1.25 µM, OCI-P5x cells, with rucaparib 20 µM, 100% = cells with rucaparib alone", "result": "95.9% (active)"}, {"measurement": "viability", "setting": "[1]; at 1.25 µM, OCI-P5x cells, without rucaparib", "result": "110% (inactive)"}, {"measurement": "viability", "setting": "[1]; at 5 µM, OCI-C5x cells, with rucaparib 10 µM, 100% = cells with rucaparib alone", "result": "130% (inactive)"}, {"measurement": "viability", "setting": "[1]; at 5 µM, OCI-C5x cells, without rucaparib", "result": "156% (inactive)"}, {"measurement": "viability", "setting": "[1]; at 5 µM, OCI-P5x cells, with rucaparib 20 µM, 100% = cells with rucaparib alone", "result": "89.5% (active)"}, {"measurement": "viability", "setting": "[1]; at 5 µM, OCI-P5x cells, without rucaparib", "result": "106% (inactive)"}]}, {"smiles": "Cc1ccc(C(=O)Nc2ccc(S(=O)(=O)O)c3cc(S(=O)(=O)O)cc(S(=O)(=O)O)c23)cc1NC(=O)c1cccc(NC(=O)Nc2cccc(C(=O)Nc3cc(C(=O)Nc4ccc(S(=O)(=O)O)c5cc(S(=O)(=O)O)cc(S(=O)(=O)O)c45)ccc3C)c2)c1", "values": [{"measurement": "red/green cell ratio (normalised)", "setting": "[2]", "result": "1.23 (inactive) and 0.9 (inactive)"}, {"measurement": "normalised cell number", "setting": "[2]; [16]", "result": "0.96 and 1.07"}, {"measurement": "normalised cell number", "setting": "[2]; [17]", "result": "1.17 and 0.97"}, {"measurement": "remaining activity", "setting": "[3]", "result": "38.8% (active)"}, {"measurement": "AC50", "setting": "[4]", "result": "14.4 µM (active)"}, {"measurement": "outcome", "setting": "[5]", "result": "inactive"}, {"measurement": "outcome", "setting": "[6]", "result": "inactive"}, {"measurement": "outcome", "setting": "[7]", "result": "inactive"}, {"measurement": "cell count", "setting": "[8]; [18]", "result": "10200 and 13600 and 11000"}, {"measurement": "outcome", "setting": "[9]", "result": "inactive"}, {"measurement": "z-score", "setting": "[10]; [19]", "result": "0.0857 (inactive)"}, {"measurement": "z-score", "setting": "[10]; [20]", "result": -0.401}]}, {"smiles": "O=C1OCCN1/N=C/c1ccc([N+](=O)[O-])o1", "values": [{"measurement": "red/green cell ratio (normalised)", "setting": "[2]", "result": "1.17 (inactive)"}, {"measurement": "normalised cell number", "setting": "[2]; [16]", "result": 0.95}, {"measurement": "normalised cell number", "setting": "[2]; [17]", "result": 1.11}]}, {"smiles": "COc1cc(OC)cc(OC)c1", "values": [{"measurement": "red/green cell ratio (normalised)", "setting": "[2]", "result": "0.87 (inactive)"}, {"measurement": "normalised cell number", "setting": "[2]; [16]", "result": 1.26}, {"measurement": "normalised cell number", "setting": "[2]; [17]", "result": 1.09}]}, {"smiles": "CCN1CC(CCN2CCOCC2)C(c2ccccc2)(c2ccccc2)C1=O", "note": "(configuration not stated)", "values": [{"measurement": "mean signal", "setting": "[11]", "result": "250 (inactive)"}, {"measurement": "fold change", "setting": "[8]; [21]", "result": "0.947 (inactive) and 1 (inactive)"}, {"measurement": "fold change", "setting": "[8]; [22]", "result": "1.42 and 1.3"}, {"measurement": "cell count", "setting": "[8]; [23]", "result": "7960 and 7680"}, {"measurement": "cell count", "setting": "[8]; [18]", "result": "8400 and 7650"}, {"measurement": "z-score", "setting": "[10]; [19]", "result": "-0.295 (inactive) and -0.762 (inactive)"}, {"measurement": "z-score", "setting": "[10]; [20]", "result": "-0.241 and -0.506"}]}, {"smiles": "COCc1c(C(C)C)nc(C(C)C)c(/C=C/[C@@H](O)C[C@@H](O)CC(=O)O)c1-c1ccc(F)cc1", "values": [{"measurement": "mean signal", "setting": "[11]", "result": "232 (inactive)"}, {"measurement": "fold change", "setting": "[8]; [21]", "result": "1.07 (inactive)"}, {"measurement": "fold change", "setting": "[8]; [22]", "result": 1.46}, {"measurement": "cell count", "setting": "[8]; [23]", "result": 1320}, {"measurement": "cell count", "setting": "[8]; [18]", "result": 1240}, {"measurement": "z-score", "setting": "[10]; [19]", "result": "-1.23 (inactive)"}, {"measurement": "z-score", "setting": "[10]; [20]", "result": -0.402}]}, {"smiles": "O=C1CCc2cc(OCCCCc3nnnn3C3CCCCC3)ccc2N1", "values": [{"measurement": "red/green cell ratio (normalised)", "setting": "[2]", "result": "1.09 (inactive)"}, {"measurement": "normalised cell number", "setting": "[2]; [16]", "result": 0.86}, {"measurement": "normalised cell number", "setting": "[2]; [17]", "result": 0.94}, {"measurement": "remaining activity", "setting": "[3]", "result": "118% (inactive)"}, {"measurement": "outcome", "setting": "[4]", "result": "inactive"}, {"measurement": "outcome", "setting": "[12]", "result": "inactive"}, {"measurement": "outcome", "setting": "[13]", "result": "inactive"}, {"measurement": "outcome", "setting": "[14]", "result": "inactive"}, {"measurement": "outcome", "setting": "[5]", "result": "inactive"}, {"measurement": "outcome", "setting": "[15]", "result": "inactive"}, {"measurement": "outcome", "setting": "[6]", "result": "inactive"}, {"measurement": "outcome", "setting": "[9]", "result": "inactive"}, {"measurement": "z-score", "setting": "[10]; [19]", "result": "-0.457 (inactive) and 0.645 (inactive)"}, {"measurement": "z-score", "setting": "[10]; [20]", "result": "0.52 and 0.278"}]}, {"smiles": "O=C1[C@H]2CCCC[C@H]2C(=O)N1CCCCN1CCN(c2nsc3ccccc23)CC1", "values": [{"measurement": "mean signal", "setting": "[11]", "result": "254 (inactive)"}, {"measurement": "z-score", "setting": "[10]; [19]", "result": "1.02 (inactive)"}, {"measurement": "z-score", "setting": "[10]; [20]", "result": 0.693}]}, {"smiles": "O=C1c2cccc3c2[C@H](CCC3)CN1[C@@H]1CN2CCC1CC2", "values": [{"measurement": "mean signal", "setting": "[11]", "result": "244 (inactive)"}, {"measurement": "z-score", "setting": "[10]; [19]", "result": "0.942 (inactive)"}, {"measurement": "z-score", "setting": "[10]; [20]", "result": 0.737}]}, {"smiles": "C[n+]1c2cc(N)ccc2cc2ccc(N)cc21", "note": "(tested in a mixture with another compound)", "values": [{"measurement": "red/green cell ratio (normalised)", "setting": "[2]", "result": "0.5 (inactive)"}, {"measurement": "normalised cell number", "setting": "[2]; [16]", "result": 0.56}, {"measurement": "normalised cell number", "setting": "[2]; [17]", "result": 0.28}]}, {"smiles": "NC(CS)C(=O)O", "note": "(configuration not stated)", "values": [{"measurement": "red/green cell ratio (normalised)", "setting": "[2]", "result": "0.99 (inactive)"}, {"measurement": "normalised cell number", "setting": "[2]; [16]", "result": 1}, {"measurement": "normalised cell number", "setting": "[2]; [17]", "result": 0.99}]}]}
